In PubChem BioAssay:
A number with no mark means an inactive call. Active and inactive are the calls of the source.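 Rule for the calls: active = normalized viability below 100% at a tested concentration; inactive = the rest.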

test: drug combination growth inhibition, ovarian cancer – cell-based, oncology-focused library, rucaparib conditional, profiling panel (AID 1508598); details: patient-derived ovarian cancer cells, CellTiter-Glo viability, 144 h; at 0.00488 µM; OCI-P5x cells; with rucaparib 20 µM; hits give low values; 100% = cells with rucaparib alone

SMILES	viability
N#CCNC(=O)c1ccc(-c2ccnc(Nc3ccc(N4CCOCC4)cc3)n2)cc1	106%
Nc1nc(Nc2ccc(S(N)(=O)=O)cc2)nn1C(=O)c1c(F)cccc1F	94.7% (active)
O=C(Nc1ccccc1-c1cn2c(CN3CCNCC3)csc2n1)c1cnc2ccccc2n1	111%
COc1ccc(-c2ccc3c(N4CCOCC4)nc(N4C[C@@H](C)O[C@@H](C)C4)nc3n2)cc1CO	104%
CC1(C)CNc2cc(NC(=O)c3cccnc3NCc3ccncc3)ccc21	135%
COc1cc2nccc(Oc3ccc(NC(=O)Nc4cc(C)on4)c(Cl)c3)c2cc1OC	92.6% (active)
N#Cc1c(NC(=O)c2cccc3ccccc23)sc2c1CCCC2	102%
COc1ccc(-c2ccc3c(N4CCOC[C@@H]4C)nc(N4CCOC[C@@H]4C)nc3n2)cc1CO	90.3% (active)
Cc1cnc(NC(=O)Nc2cc(Br)c(C)cc2OC[C@@H]2CNCCO2)cn1	114%
COC(=O)c1ccc2c(C(=Nc3ccc(N(C)C(=O)CN4CCN(C)CC4)cc3)c3ccccc3)c(O)[nH]c2c1	95.7% (active)
Cc1ccc(F)c(NC(=O)Nc2ccc(-c3cccc4[nH]nc(N)c34)cc2)c1	96.5% (active)

same assay, conditions: patient-derived ovarian cancer cells, CellTiter-Glo viability, 144 h; at 0.00488 µM; OCI-P5x cells; without rucaparib; hits give low values

SMILES	viability
N#CCNC(=O)c1ccc(-c2ccnc(Nc3ccc(N4CCOCC4)cc3)n2)cc1	96.8% (active)
Nc1nc(Nc2ccc(S(N)(=O)=O)cc2)nn1C(=O)c1c(F)cccc1F	94.4% (active)
O=C(Nc1ccccc1-c1cn2c(CN3CCNCC3)csc2n1)c1cnc2ccccc2n1	114%
COc1ccc(-c2ccc3c(N4CCOCC4)nc(N4C[C@@H](C)O[C@@H](C)C4)nc3n2)cc1CO	107%
CC1(C)CNc2cc(NC(=O)c3cccnc3NCc3ccncc3)ccc21	104%
COc1cc2nccc(Oc3ccc(NC(=O)Nc4cc(C)on4)c(Cl)c3)c2cc1OC	93.9% (active)
N#Cc1c(NC(=O)c2cccc3ccccc23)sc2c1CCCC2	97.3% (active)
COc1ccc(-c2ccc3c(N4CCOC[C@@H]4C)nc(N4CCOC[C@@H]4C)nc3n2)cc1CO	91% (active)
Cc1cnc(NC(=O)Nc2cc(Br)c(C)cc2OC[C@@H]2CNCCO2)cn1	109%
COC(=O)c1ccc2c(C(=Nc3ccc(N(C)C(=O)CN4CCN(C)CC4)cc3)c3ccccc3)c(O)[nH]c2c1	104%
Cc1ccc(F)c(NC(=O)Nc2ccc(-c3cccc4[nH]nc(N)c34)cc2)c1	97.7% (active)

same assay, conditions: patient-derived ovarian cancer cells, CellTiter-Glo viability, 144 h; at 0.0195 µM; OCI-C5x cells; with rucaparib 10 µM; hits give low values; 100% = cells with rucaparib alone

SMILES	viability
N#CCNC(=O)c1ccc(-c2ccnc(Nc3ccc(N4CCOCC4)cc3)n2)cc1	109%
Nc1nc(Nc2ccc(S(N)(=O)=O)cc2)nn1C(=O)c1c(F)cccc1F	94.9% (active)
O=C(Nc1ccccc1-c1cn2c(CN3CCNCC3)csc2n1)c1cnc2ccccc2n1	113%
COc1ccc(-c2ccc3c(N4CCOCC4)nc(N4C[C@@H](C)O[C@@H](C)C4)nc3n2)cc1CO	120%
CC1(C)CNc2cc(NC(=O)c3cccnc3NCc3ccncc3)ccc21	121%
COc1cc2nccc(Oc3ccc(NC(=O)Nc4cc(C)on4)c(Cl)c3)c2cc1OC	113%
N#Cc1c(NC(=O)c2cccc3ccccc23)sc2c1CCCC2	108%
COc1ccc(-c2ccc3c(N4CCOC[C@@H]4C)nc(N4CCOC[C@@H]4C)nc3n2)cc1CO	116%
Cc1cnc(NC(=O)Nc2cc(Br)c(C)cc2OC[C@@H]2CNCCO2)cn1	109%
COC(=O)c1ccc2c(C(=Nc3ccc(N(C)C(=O)CN4CCN(C)CC4)cc3)c3ccccc3)c(O)[nH]c2c1	120%
Cc1ccc(F)c(NC(=O)Nc2ccc(-c3cccc4[nH]nc(N)c34)cc2)c1	110%

same assay, conditions: patient-derived ovarian cancer cells, CellTiter-Glo viability, 144 h; at 0.0195 µM; OCI-C5x cells; without rucaparib; hits give low values

SMILES	viability
N#CCNC(=O)c1ccc(-c2ccnc(Nc3ccc(N4CCOCC4)cc3)n2)cc1	104%
Nc1nc(Nc2ccc(S(N)(=O)=O)cc2)nn1C(=O)c1c(F)cccc1F	98.4% (active)
O=C(Nc1ccccc1-c1cn2c(CN3CCNCC3)csc2n1)c1cnc2ccccc2n1	116%
COc1ccc(-c2ccc3c(N4CCOCC4)nc(N4C[C@@H](C)O[C@@H](C)C4)nc3n2)cc1CO	117%
CC1(C)CNc2cc(NC(=O)c3cccnc3NCc3ccncc3)ccc21	128%
COc1cc2nccc(Oc3ccc(NC(=O)Nc4cc(C)on4)c(Cl)c3)c2cc1OC	96.2% (active)
N#Cc1c(NC(=O)c2cccc3ccccc23)sc2c1CCCC2	116%
COc1ccc(-c2ccc3c(N4CCOC[C@@H]4C)nc(N4CCOC[C@@H]4C)nc3n2)cc1CO	106%
Cc1cnc(NC(=O)Nc2cc(Br)c(C)cc2OC[C@@H]2CNCCO2)cn1	113%
COC(=O)c1ccc2c(C(=Nc3ccc(N(C)C(=O)CN4CCN(C)CC4)cc3)c3ccccc3)c(O)[nH]c2c1	115%
Cc1ccc(F)c(NC(=O)Nc2ccc(-c3cccc4[nH]nc(N)c34)cc2)c1	119%
